In all, about 320,000 compounds went through this assay and about 8,000 (2.5%) were called active. The sample holds actives, similar compounds and a random draw of the others, so the mix is not that of the screen. Cut-off read from the data, not from the text of the source: active = activation above about 47%; inactive = the rest.
Biological target: Aryl hydrocarbon receptor (Homo sapiens) (UniProt P35869)
Experiment: AHR activators, primary screen, cell-based, luminescence, luciferase reporter, human (AID 2796);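 note: 0% = vehicle wells and 100% = reference agonist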
Details: AHR-responsive luciferase reporter cells, at 5 µM, hits give high values

Aryl hydrocarbon receptor (Homo sapiens), sequence (P35869 whole entry, looked up): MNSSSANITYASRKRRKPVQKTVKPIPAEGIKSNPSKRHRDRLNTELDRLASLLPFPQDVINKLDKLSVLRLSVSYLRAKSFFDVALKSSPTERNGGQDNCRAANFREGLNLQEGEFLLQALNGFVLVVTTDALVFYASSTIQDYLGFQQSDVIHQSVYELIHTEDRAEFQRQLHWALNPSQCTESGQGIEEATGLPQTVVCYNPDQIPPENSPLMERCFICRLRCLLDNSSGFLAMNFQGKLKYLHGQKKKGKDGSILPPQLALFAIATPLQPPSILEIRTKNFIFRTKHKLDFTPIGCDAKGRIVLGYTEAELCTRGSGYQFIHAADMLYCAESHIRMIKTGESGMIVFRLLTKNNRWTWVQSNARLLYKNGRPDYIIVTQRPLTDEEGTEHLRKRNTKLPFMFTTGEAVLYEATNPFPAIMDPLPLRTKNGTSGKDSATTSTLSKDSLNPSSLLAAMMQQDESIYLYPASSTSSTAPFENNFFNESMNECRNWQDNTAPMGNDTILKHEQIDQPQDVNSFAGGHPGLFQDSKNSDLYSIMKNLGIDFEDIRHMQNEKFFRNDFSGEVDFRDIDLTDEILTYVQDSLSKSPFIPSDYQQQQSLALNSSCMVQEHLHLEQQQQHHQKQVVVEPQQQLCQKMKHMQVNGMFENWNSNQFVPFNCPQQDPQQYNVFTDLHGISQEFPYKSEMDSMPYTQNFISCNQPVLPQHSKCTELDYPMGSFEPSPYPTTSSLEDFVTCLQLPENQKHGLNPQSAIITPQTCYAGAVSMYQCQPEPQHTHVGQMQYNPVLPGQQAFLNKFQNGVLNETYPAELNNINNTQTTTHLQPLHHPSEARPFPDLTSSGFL

Row | Structure (SMILES) | activation
1 | CCOC(=O)c1nnn(-c2nonc2-n2cccc2)c1CN1CCC(C(=O)OCC)CC1 | 0.56% (inactive)
2 | N/C(=N\OS(=O)(=O)c1cccc([N+](=O)[O-])c1)c1ccncc1 | 0.65% (inactive)
3 | CC(=O)N1CSCC1C(=O)O (configuration not stated) | 0.15% (inactive)
4 | COc1cccc(-n2c(=S)[nH]c3c(oc4ccccc43)c2=O)c1 | 64.8% (active)
5 | COc1ccccc1-c1sc2ccccc2c1-c1ccc(C(C)=O)cc1 | 42.1% (inactive)
6 | Nc1ccc(S(=O)(=O)Nc2nccc(/C=C/c3ccc(Br)s3)n2)cc1 | -1.58% (inactive)
7 | S=c1[nH]nc(-c2ccncc2)n1/N=C/c1ccccc1Cl | 4.63% (inactive)
8 | Cc1cc(=O)n2[nH]c(-c3cccc(Cl)c3)cc2n1 | 50.5% (active)
9 | CCOC(=O)Cc1ncccc1C(=O)Nc1ccc(OC)cc1 | 2.4% (inactive)
10 | CC(Oc1cccc(NC(=O)c2cccs2)c1)C(=O)c1ccccc1 (configuration not stated) | 5.22% (inactive)
11 | O=C(Nc1ccc2c(c1)OCO2)c1sc2cc(Cl)ccc2c1Cl | 33.1% (inactive)
12 | CCC(=O)N(Cc1cc2ccccc2[nH]c1=O)c1ccc(OC)cc1 | 3.79% (inactive)
13 | FC(F)(F)c1cnc(Oc2ccccc2-c2nnc(-c3ccc(Cl)cc3)o2)c(Cl)c1 | 1.03% (inactive)
14 | COc1ccc(C(=O)Nc2cc(S(=O)(=O)N3CCCC3)ccc2Cl)cc1 | 3.58% (inactive)
15 | c1ccc(-c2csc(N3CCc4ccccc4C3)n2)cc1 | 14.7% (inactive)
16 | CCOc1cc(/C=C(\C#N)c2nc(-c3cccs3)c(NC(C)=O)s2)ccc1O | 8.05% (inactive)
17 | O=C1c2ccccc2C2=Nc3ccccc3SC(c3ccccc3F)C12 (configuration not stated) | 74.3% (active)
18 | CCCc1c(C(=O)O)cnn1-c1ccc(Cl)cc1 | -2.51% (inactive)
19 | CCOC(=O)c1nc(C)n(-c2ccc(Cl)cc2Cl)n1 | 2.68% (inactive)
20 | CSc1ncccc1C(=O)Nc1cccc(S(=O)(=O)N2CCOCC2)c1 | -0.18% (inactive)
21 | COc1cc(NC(=O)CSc2ccc(-c3cccnc3)nn2)cc(OC)c1 | 44.9% (inactive)
22 | Cc1ccc(C(=O)NNC(=O)c2cc3cc4ccccc4nc3s2)cc1 | 64% (active)
23 | Cc1cc(N/N=C\c2ccc(Br)cc2)nc(-n2nc(C)cc2C)n1 | 27.3% (inactive)
24 | CC(Oc1ccc(-c2ccccc2)c(F)c1)c1ccn(S(=O)(=O)c2cccc3ccccc23)n1 (configuration not stated) | 0.53% (inactive)
25 | O=C(CCNS(=O)(=O)c1ccccc1)NCCSc1ccc(Br)cc1 | -0.18% (inactive)

Row | Structure (SMILES) | activation
26 | O=[N+]([O-])c1ccc(Oc2ccc(F)cc2Br)c2ccncc12 | 15.1% (inactive)
27 | CC(NS(=O)(=O)c1ccccc1)c1n[nH]c(=S)n1-c1ccccc1 (configuration not stated) | 2.32% (inactive)
28 | Cc1noc(C)c1S(=O)(=O)N(C)C[C@H]1Oc2ccc(NC(=O)C3CCCCC3)cc2C(=O)N([C@H](C)CO)C[C@@H]1C | -1.72% (inactive)
29 | O=C(CCc1ccccc1)Nc1ncc([N+](=O)[O-])s1 | 6.21% (inactive)
30 | O=C(OCc1ccc(Br)cc1)c1cccc(-c2nnc(-c3ccccc3)o2)c1 | 11.6% (inactive)
31 | Cn1ncc(Br)c1C(=O)NC1CCCC1 | -3.04% (inactive)
32 | O=C(Nc1cccc2cccnc12)c1cccc(N2C(=O)CCC2=O)c1 | -2.04% (inactive)
33 | COc1ccc(-c2ccc3nnc(SCC(=O)Nc4ccc(NC(C)=O)cc4)n3n2)cc1 | 3.13% (inactive)
34 | Cc1cc(C(=O)COc2ccccc2[N+](=O)[O-])c(C)n1-c1cccc(S(=O)(=O)N2CCOCC2)c1 | 10.1% (inactive)
35 | O=C(O)CCCn1cc(NC(=O)COc2cccc(Cl)c2)cn1 | -1.62% (inactive)
36 | C#CCCOC(=O)N1C2=NC(C(=O)OC)=C(C(=O)OC)[C@@H]3N(C)c4ccc(OC)cc4[C@]23C[C@H]1C(=O)OC | -1.46% (inactive)
37 | COCC(C)n1c(C)cc(C(=O)CSc2cc(C)c3ccccc3n2)c1C (configuration not stated) | 43.7% (inactive)
38 | O=C(Nc1ncc([N+](=O)[O-])s1)C1COc2ccccc2O1 (configuration not stated) | 6.36% (inactive)
39 | CC(C)CC(=O)c1c[nH]c(C(=O)NCc2ccccc2)c1 | 5.43% (inactive)
40 | CC(C)N1C(=S)SC(C)(C)C1n1oc(=O)n(-c2ccc(Cl)c(Cl)c2)c1=O (configuration not stated) | 7.15% (inactive)
41 | Cc1nn(-c2ccccc2)c(NC(=O)c2cccs2)c(-c2ccc(Cl)cc2)c1=O | 0.87% (inactive)
42 | O=[N+]([O-])c1cccc(C2=NCCS2)c1 | 0.6% (inactive)
43 | Cc1ccc(NC(=O)c2cnc(SCC(=O)NCC3CCCO3)n(C)c2=O)cc1 (configuration not stated) | 16.3% (inactive)
44 | CCCCCC(=O)N1CCN(S(=O)(=O)c2ccc3c(c2)OCCCO3)CC1 | 1.73% (inactive)
45 | COc1cc(C)nc(N2CCCC(C(=O)NCC(C)C)C2)n1 (configuration not stated) | 5.81% (inactive)
46 | CCOC(=O)c1cc2c(=O)[nH]c(C(Cl)(Cl)Cl)nc2o1 | -0.93% (inactive)
47 | Cc1nn(C)c(Cl)c1CN1CCC(Oc2ccc(C(=O)N3CCCC3)cc2)CC1 | -2.1% (inactive)
48 | O=C(COC(=O)c1cccnc1Cl)NC(=O)NC1CCCCC1 | -1.66% (inactive)
49 | O=C(Nc1ccc(Cl)cc1)N1CCc2[nH]c3ccccc3c2C1 | 25.4% (inactive)
50 | Cc1ccc(C(=O)OC2=CC(=O)CC(C)(C)C2)cc1 | 3.37% (inactive)

Row | Structure (SMILES) | activation
51 | Cc1ccc2c(Cl)c(C(=O)NCCCn3ccnc3)sc2c1 | 55.7% (active)
52 | O=C(N/N=C/c1c[nH]c2ccccc12)c1cc2ccccc2o1 | 99% (active)
53 | C/C(=N\NC(=O)c1ccc2ccccc2c1)c1cccnc1 | 32.5% (inactive)
54 | O=C(NNc1cc(Cl)cc(Cl)c1)c1c(F)cccc1Cl | 10.2% (inactive)
55 | CCSc1nnc(-c2cc3c(s2)-c2ccccc2CC3)o1 | 62.1% (active)
56 | Cc1sc2ncn(CC(=O)NCCCC(=O)N3CCN(c4ccccc4F)CC3)c(=O)c2c1C | -0.77% (inactive)
57 | Cc1cccc(C)c1NC(=O)C1(C)c2cccc[n+]2CC(=O)N1Cc1cccs1 (configuration not stated) | 1.93% (inactive)
58 | O=C(Nc1cccc2c1N(C(=O)c1ccco1)CCC2)c1ccco1 | 2.88% (inactive)
59 | O=C(Nc1cccc2cccnc12)c1cccc(Cl)c1 | 59.2% (active)
60 | O=C(N/N=C\c1cccc(Br)c1)c1ccccc1-n1cccc1 | 64.9% (active)
61 | Cc1ccc(-n2nc3c(c2NC(=O)CCC2CCCCC2)CS(=O)C3)cc1 (configuration not stated) | 18.5% (inactive)
62 | Cc1c(C(=O)Nc2cccc(S(=O)(=O)N3CCOCC3)c2)oc2ccccc12 | 67.5% (active)
63 | CC(C)(C)c1cc(C(=O)N/N=C/c2ccc([N+](=O)[O-])s2)n[nH]1 | -8.74% (inactive)
64 | Cc1ccc(C(=O)NNc2ncnc3ccccc23)cc1 | 19.4% (inactive)
65 | CN(C)c1nc(NN)nc(Nc2ccc(F)cc2)n1 | 76.4% (active)
66 | Cn1c(N2CCOCC2)c(C=O)c2ccccc21 | 1.65% (inactive)
67 | CCN(CC)CCN(C(=O)c1ccc(N2C(=O)CCC2=O)cc1)c1nc2cc3c(cc2s1)OCO3 | 6.01% (inactive)
68 | CC(C)c1ccc(Nc2ncccc2C#N)cc1 | 56.8% (active)
69 | COc1ccc(NC(=O)COC(=O)c2n[nH]c3ccccc23)c(OC)c1 | 23.3% (inactive)
70 | O=C(Nc1ccc(Br)c2cccnc12)c1ccc(Cn2cc([N+](=O)[O-])cn2)o1 | 52% (active)
71 | Cn1ccnc1-c1nnn(-c2ccc(F)cc2)n1 | -1.09% (inactive)
72 | CC(=O)Oc1cccc(C(=O)Nc2ccccc2NC(=O)c2cccc(OC(C)=O)c2)c1 | 2.51% (inactive)
73 | NC(=O)Nc1ccccc1C(=O)NCCc1ccccc1 | 109% (active)
74 | O=C(Nc1ccccc1)Nc1nc2ccccc2s1 | 74.5% (active)
75 | Cc1cc(NC(=O)/C=C/C(=O)N(c2ccccc2C)C(C(=O)NC2CCCC2)c2ccc(F)cc2)no1 (configuration not stated) | 6.2% (inactive)

Row | Structure (SMILES) | activation
76 | C=CCCC(=O)Nc1nc(C)c(-c2csc(Nc3ccc(Cl)cc3)n2)s1 | 56.6% (active)
77 | O=c1[nH]c(=S)[nH]c2[nH]c(=S)[nH]c12 | 0% (inactive)
78 | O=C(c1c(F)cccc1F)N1CCN(c2ncc(Br)cn2)CC1 | 1.98% (inactive)
79 | COc1ccc2sc(-c3ccccc3OC)c(-c3ccc(OCCN4CCCC4)cc3)c2c1 | 1.65% (inactive)
80 | O=C(C1CCN(C2CCN(Cc3cccc4c3OCO4)CC2)CC1)N1CCOCC1 | 4.05% (inactive)
81 | Cn1nnnc1SCC(=O)Nc1nc2ccccc2s1 | 50.3% (active)
82 | COC(=O)c1c(-c2cccs2)csc1NC(=O)CSc1ncnc2sc(C)c(C)c12 | 6.7% (inactive)
83 | COc1ccccc1N1CCN(C(=O)c2cc3c(-c4ccc(Cl)cc4)nn(C)c3s2)CC1 | 121% (active)
84 | C/C(=N\NC(=S)NC1CCCCC1)c1ccc(C)o1 | 8.26% (inactive)
85 | COc1ccc(C(=O)Nc2cccc(S(C)(=O)=O)c2)cc1 | 67.2% (active)
86 | CC(=O)Nc1ccc(S(=O)(=O)NCCC(=O)N2CCN(c3ccccc3Cl)CC2)cc1 | 0.74% (inactive)
87 | CCOC(=O)C1CCN(C(=O)COc2cccc3ccccc23)CC1 | 6.85% (inactive)
88 | Cn1ncc(Br)c1C(=O)NCc1cccs1 | -1.33% (inactive)
89 | O=C1NC(=O)C(c2ccc(Cl)cc2)N1 (configuration not stated) | -2.18% (inactive)
90 | C/C(=N/NC(=O)c1ccc(Br)o1)c1ccc(C)o1 | 52.7% (active)
91 | COc1ccc(Nc2ncnc3ccc(Br)cc23)c(OC)c1 | 52.9% (active)
92 | COc1ccc(C)cc1NC(=O)c1ccc(-c2ccc(C(C)=O)cc2)o1 | 40.5% (inactive)
93 | COc1ccccc1NC(=O)CSc1nnc(Cn2nnc(-c3ccccc3)n2)n1-c1ccccc1 | -0.61% (inactive)
94 | CN(C)NC(=O)c1csnc1-c1c(Cl)cccc1Cl | 1.27% (inactive)
95 | CCCC(=O)N=c1sc2cccc(F)c2n1C | 5.82% (inactive)
96 | Cc1ccc2[nH]c(=O)c(CN(CC3COCCO3)C(=O)Nc3ccccc3C)cc2c1 (configuration not stated) | 9.5% (inactive)
97 | CCOC(=O)C1CCN(CC(=O)Nc2ccc(OC)c(S(=O)(=O)N3CCCCC3)c2)CC1 | -1.58% (inactive)

Reference: PubChem BioAssay AID2796 (The Scripps Research Institute Molecular Screening Center, 2010)
